Assay results from PubChem BioAssay.
Values joined by “and” are separate entries in the source; they are usually repeats but may differ in a detail not shown here. Identical values can stand only once. Active and inactive are the calls of the source. Unless noted, no rule for the calls is given here.

Tests used:
[1] = test system: XIP peptide (Xip251-270) binding; experiment: XIP fragment 251-270 binding compounds – biochemical, small-molecule microarray, fluorescence 635/667 nm, 0.1 µg/mL protein, primary screen (AID 1182); conditions: fluorescent protein binding, 635 nm, higher = more signal, called active from +8 up or from −8 down
XIP peptide (Xip251-270) = experiment: compounds binding XIP fragment 251-270 – biochemical, small-molecule microarray, fluorescence 635/667 nm, 0.5 µg/mL protein, primary screen (AID 1183); conditions: fluorescence 635 nm, higher = more signal
[2] = blood-stage malaria parasite viability loss – strain 3D7, DAPI fluorescence, 100 nL, primary screen (AID 1184);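 also: parasites grown inside human red blood cells in medium with human serum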; conditions: P. falciparum 3D7 growth, 3 d, higher = more signal
[3] = target: Homeobox protein Hox-A13 (Mus musculus) (UniProt Q62424); experiment: disruptors of Hoxa13 oligonucleotide interaction – biochemical, fluorescence polarization, labeled oligonucleotide, primary screen (AID 1185); conditions: Hoxa13:DNA binding, 15 min, higher = more signal, called active from +8 up or from −8 down
[4] = blockers of DNA damage checkpoint Chk1 activation – imaging, HeLa, hydroxyurea, phospho-Chk1 antibody, percent positive cells, primary screen (AID 1186); conditions: hydroxyurea-induced phospho-Chk1 immunofluorescence imaging, higher = more signal
[5] = blockers of DNA damage checkpoint Chk1 activation – imaging, HeLa, hydroxyurea, phospho-Chk1 nuclear intensity, primary screen (AID 1187); conditions: hydroxyurea-induced phospho-Chk1 immunofluorescence imaging, higher = more signal

Sequence of Homeobox protein Hox-A13 (Mus musculus) (Q62424 whole entry, looked up): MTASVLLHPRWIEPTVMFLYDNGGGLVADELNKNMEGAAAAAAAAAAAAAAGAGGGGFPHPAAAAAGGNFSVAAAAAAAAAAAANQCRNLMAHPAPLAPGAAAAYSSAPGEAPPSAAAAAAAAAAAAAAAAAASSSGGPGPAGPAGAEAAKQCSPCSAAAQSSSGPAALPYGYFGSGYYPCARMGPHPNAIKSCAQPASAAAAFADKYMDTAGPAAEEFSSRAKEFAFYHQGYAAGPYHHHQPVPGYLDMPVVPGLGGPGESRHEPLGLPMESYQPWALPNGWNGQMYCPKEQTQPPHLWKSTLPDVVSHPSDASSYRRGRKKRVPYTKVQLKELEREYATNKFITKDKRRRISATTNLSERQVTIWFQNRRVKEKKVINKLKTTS

SMILES	composite z-score [1]	composite z-score (XIP peptide (Xip251-270))	z-score [2]	z-score [3]	z-score [4]	z-score [5]
COC(=O)c1c2oc(c1C(=O)OC)C(=O)N[C@@H](Cc1ccccc1)Cn1cc(nn1)C1(CCCCC1)NC(=O)N[C@H](CO)CC2	0.398 (inactive) and -0.338 (inactive)	0.762 and 0.215	0.53 and 1.25	-4.76 (inactive) and -2.08 (inactive)	-0.496 (inactive) and 0.267 (inactive)	0.184 (inactive) and 0.279 (inactive)
C=C[C@@H](C)[C@H](O)c1ccc(O)c2ccccc12	-0.299 (inactive) and 0.342 (inactive)	0.892 and 0.102	-0.559 and 0.666	-3.78 (inactive) and -2.87 (inactive)	0.311 (inactive) and 0.801 (inactive)	0.0888 (inactive) and 0.837 (inactive)
C=CCN(CCCC)C(=O)C(c1cccs1)N(C(=O)/C=C\C(=O)O)c1c(Cl)cccc1CO (stereo not drawn)	-1.2 (inactive) and -0.551 (inactive)	-1.64 and 0.45	-0.486 and -0.375	0.477 (inactive) and -0.33 (inactive)	0.0771 (inactive) and -0.132 (inactive)	0.677 (inactive) and -0.0581 (inactive)
CC(C)N1CC=CC23O[C@@H]4C=CCCOC(=O)C4[C@H]2C(=O)N(C(C)CO)[C@@H]3C1=O (stereo partly drawn)	1.78 (inactive) and 0.425 (inactive)	0.716 and -0.58	-0.819 and -0.728	-3.49 (inactive) and -4.21 (inactive)	-0.161 (inactive) and -0.496 (inactive)	-0.309 (inactive) and -0.538 (inactive)
CC(C)OC(=O)C=C1C[C@@H](c2cccc(C(F)(F)F)c2)O[C@@H](c2cccc(C(F)(F)F)c2)O1	0.081 (inactive) and 0.769 (inactive)	0.78 and 0.781	0.15 and -0.473	-2.72 (inactive) and -1.27 (inactive)	-0.394 (inactive) and -0.391 (inactive)	-0.854 (inactive) and -0.46 (inactive)
C[N+](C)(C)CCCCNC(=O)[C@H]1C[C@H]2C(=O)N[C@@H](CCCC[N+](C)(C)C)C(=O)N2[C@H]1c1ccc(O)cc1	1.52 (inactive) and 1.25 (inactive)	0.761 and 0.892	0.952 and -1.12	-0.497 (inactive) and 1.22 (inactive)	0.487 (inactive) and -0.868 (inactive)	0.605 (inactive) and -0.687 (inactive)
C=CC[C@@H](O)c1ccc(O)c(F)c1	-0.316 (inactive) and -0.555 (inactive)	0.849 and -1.57	0.408 and -0.881	-2.13 (inactive) and -0.155 (inactive)	-0.0057 (inactive) and -0.138 (inactive)	-0.268 (inactive) and -0.321 (inactive)
C=CCN(C(=O)C1N(CCOCCO)C(=O)C2C(C(=O)O)C3C=CC21O3)C(C)(C)C (stereo not drawn)	-0.348 (inactive) and -0.346 (inactive)	0.102 and -0.294	-0.283 and -0.145	-1.32 (inactive) and -0.575 (inactive)	-0.262 (inactive) and -0.147 (inactive)	-0.47 (inactive) and 0.312 (inactive)
C=CCN(CCCC)C(=O)C1N(CCOCCO)C(=O)C2C(C(=O)O)C3C=CC21O3 (stereo not drawn)	0.175 (inactive) and 0.306 (inactive)	1.07 and -0.932	0.172 and 0.134	-1.14 (inactive) and -0.529 (inactive)	-0.24 (inactive) and 0.924 (inactive)	-0.299 (inactive) and 0.869 (inactive)
C=CCN(CCCCC)C(=O)C1N(CCOCCO)C(=O)C2C(C(=O)O)C3C=CC21O3 (stereo not drawn)	0.901 (inactive) and -0.15 (inactive)	0.571 and -1.58	0.234 and 0.841	-1.09 (inactive) and -0.752 (inactive)	0.0583 (inactive) and 0.485 (inactive)	0.233 (inactive) and -0.0615 (inactive)
CCOC(=O)C[C@H]1[C@H](OC(=O)c2ccccc2-c2ccccc2)[C@@H](NC(=O)Cc2ccc(OC)cc2)c2cc(OCCCO)ccc2N1C(=O)Cc1ccc(OC)cc1	0.645 (inactive) and -0.44 (inactive)	0.0988 and -0.0465	-1.83 and -1.26	-0.622 (inactive) and -3.3 (inactive)	-0.901 (inactive) and 0.898 (inactive)	-0.496 (inactive) and 0.836 (inactive)
C=CCN(C(=O)C1N(c2c(Cl)cccc2CO)C(=O)C2C(C(=O)O)C3C=CC21O3)c1ccc(OC)cc1 (stereo not drawn)	-0.241 (inactive) and -0.23 (inactive)	0.74 and 0.312	-0.927 and 0.408	-1.96 (inactive) and 0.908 (inactive)	-0.6 (inactive) and -1.27 (inactive)	0.0631 (inactive) and -0.682 (inactive)
CC(CO)N1C(=O)[C@@H]2C3C(=O)OCCC=C[C@H]3OC23C=CCN(Cn2nnc4ccccc42)C(=O)[C@@H]13 (stereo partly drawn)	0.287 (inactive) and 0.0057 (inactive)	0.699 and 0.41	-0.0355 and 0.986	-3.43 (inactive) and -5.52 (inactive)	0.787 (inactive) and 0.875 (inactive)	0.336 (inactive) and 0.749 (inactive)
